# Screening results (PubChem BioAssay)
# Exocytosis inh: LAMP-1 surface exposure blockers, TALL-104 cells – cell-based, flow cytometry, MLPCN library, primary screen; TALL-104 LAMP-1 surface exposure; cells stimulated with thapsigargin and PMA; inhibition, % at 10 µM; 360,000 tested, 0.66% active; AID 651702, 2012;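 active = inhibition above about 55%, limit read from the data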
# PP1 inh: PP1-alpha phosphatase inhibitors, primary screen, counter-screen for PP5 inhibitor project, biochemical, fluorescence, OMFP substrate, single point | Serine/threonine-protein phosphatase PP1-alpha catalytic subunit (Homo sapiens), P62136 | purified PP1alpha | inhibition, % at 6.7 µM | 320,000 tested, 0.9% active | AID 2235, 2010;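 active = inhibition above the mean inhibition of all tested compounds plus 3 SD, computed separately for each screening campaign, cut at about 15% in these data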
# Target sequence (P62136 whole entry, looked up): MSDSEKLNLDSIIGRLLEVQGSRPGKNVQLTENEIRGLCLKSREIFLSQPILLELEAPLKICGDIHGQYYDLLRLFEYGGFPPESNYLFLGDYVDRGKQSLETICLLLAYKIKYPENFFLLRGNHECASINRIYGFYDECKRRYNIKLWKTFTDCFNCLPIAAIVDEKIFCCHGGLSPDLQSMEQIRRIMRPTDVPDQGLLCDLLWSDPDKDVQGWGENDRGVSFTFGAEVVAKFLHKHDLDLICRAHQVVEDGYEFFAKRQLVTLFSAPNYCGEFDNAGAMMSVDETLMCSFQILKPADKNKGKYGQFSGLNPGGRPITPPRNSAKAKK
# SKKanGAS inh: S. pyogenes SKKanGAS growth inhibitors in kanamycin, primary screen, streptokinase expression inhibitor project, SKKanGAS strain, BacTiter-Glo luminescence | 6 h | inhibition, % at 7.5 µM | 300,000 tested, 1.3% active;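 active = mean replicate score, as percent of positive control median, at least 50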;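 also: strain carries kanamycin resistance gene driven by streptokinase promoter and grows in 40 µg/ml kanamycin; loss of luminescence reflects streptokinase promoter inhibition or plain growth inhibition; 0% = median of DMSO wells and 100% = positive control at its reference dose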
# IDE inh: human IDE inhibitors in live cells, primary screen, fluorescence polarization, HEK cells, FAbetaB substrate. Insulin-degrading enzyme (Homo sapiens), P14735. FAbetaB cleavage. inhibition, % at 5.59 µM. 320,000 tested, 0.41% active. AID 434962, 2010;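 active = percent inhibition above the average of all tested compounds plus 3 SD, set per screening campaign, cut at about 16% in these data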;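 also: IDE supplied by intact live HEK cells; FP after avidin binding of uncleaved biotin substrate so inhibition keeps polarization high; 0% = DMSO wells and 100% = 60 µM reference IDE inhibitor Ii1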
# PP5 primary: PP5 phosphatase inhibitors, primary screen, biochemical, fluorescence; inhibition, % at 6.7 µM; purified PP5c, OMFP substrate fluorescence; 320,000 tested, 0.18% active; AID 1987, 2009; Serine/threonine-protein phosphatase 5 (Homo sapiens), P53041;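 active = inhibition above the campaign's mean inhibition across all tested compounds plus 3 SD, cut at about 9.5% in these data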;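 also: 0% = DMSO only and 100% = 100 µM cantharidin control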
# IDE cell activ: human IDE activators in live cells, primary screen, fluorescence polarization, HEK cells, FAbeta-B substrate. FAbeta-B cleavage; 0% vehicle, 100% cell-free pure enzyme wells. activation, % at 5.96 µM. 340,000 tested, 0.073% active;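 active = activation above the mean of all tested compounds plus 3 SD, set per screening campaign, cut at about 17% in these data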
# * marks the source's active call; other numbers are inactive results; . = no result shown. Only some compounds are listed: those with a hit (about 2.8% of all), similar ones and a draw of the others.
SMILES,Exocytosis inh,PP1 inh,SKKanGAS inh,IDE inh,PP5 primary,IDE cell activ
OC(COCC(F)(F)C(F)(F)C(F)(F)C(F)F)Cn1c2ccc(Cl)cc2c2cc(Cl)ccc21 (centres undefined),0,1,110*,-2,4,9
O=C(Nc1cccc2ccccc12)c1ccc([N+](=O)[O-])o1,1,0,53*,2,1,0
O=C(O)CSc1cc(C(=O)c2cc(F)ccc2O)cn2c(=O)c3c(-c4ccccc4)csc3nc12,13,17*,35,4,5,-5
CC(Sc1nnc(NCc2ccccc2)s1)C(=O)Nc1ccc2c(c1)C(=O)c1ccccc1C2=O (centres undefined),-1,17*,13,1,3,1
O=C1N/C(=N\N=C\c2ccccn2)SC1Cc1cccc(SC(F)F)c1 (centres undefined),2,1,94*,3,2,3
C#CCOCCOCCOCCNc1nc(N2CCN(C(=O)CCCCCCCCCCNC(=O)[C@H]([C@@H](C)CC)n3cc(CCCCN=C(N)N)nn3)CC2)nc(N2CCN(C(=O)CCCCCCCCCCNC(=O)[C@H](CCCCN)n3cc(C[C@@H](C)CC)nn3)CC2)n1,.,71*,.,-6,9,.
O=C(Nc1ccccc1Cl)c1ccc2c(=O)n3c(nc2c1)CCC3,0,-2,.,1,0,5
Cc1oc2c(c1C(=O)c1ccc(Cl)cc1)C(=O)C(=O)c1ccccc1-2,104*,.,75*,.,.,-1
O=C1/C(=C\c2cccc(O)c2O)SC(=S)N1Cc1ccccc1,-6,1,93*,9,-3,-28
CCOC(=O)C1=CCN(S(=O)(=O)c2ccccc2)C1c1ccc(Cl)cc1 (centres undefined),-2,.,.,.,.,.
CCOC(=O)CCCC(=O)N1CCOCCOCCOCC1,-2,-5,-1,4,1,6
NNc1nc(Nc2ccc([N+](=O)[O-])cc2)nc(N2CCCCCC2)n1,-7,0,82*,0,2,0
Cc1cccc(N2CC(C(=O)Nc3nnc(SCC(=O)Nc4nccs4)s3)CC2=O)c1 (centres undefined),-2,-1,4,1,3,3
N#Cc1ccccc1S(=O)(=O)N1CCN(C(=O)[C@@H]2CCCN2C(=O)c2cccs2)CC1,-11,-3,.,1,-3,3
Cc1cc(C)c(S(=O)(=O)c2cccc(Cl)c2)c(=O)[nH]1,-1,-2,-5,-1,1,-2
CCc1ccc(-c2cc(C(F)(F)F)n3nc(C(=O)Nc4c(C)nn(Cc5ccc(F)cc5)c4C)cc3n2)s1,-6,6,33,-5,1,-2
C#CCOCCOCCOCCNc1nc(N2CCN(C(=O)[C@H](CCC(=O)O)n3cc([C@@H](N)CCCCN)nn3)CC2)nc(N2CCN(C(=O)[C@H](CCCCN)n3cc([C@@H](N)CC(N)=O)nn3)CC2)n1,59*,.,.,8,.,-1
CCc1cccc(C)c1NC(=O)CCCN1C(=O)CN(C)C1=O,4,-2,.,-3,0,0
Cc1cccc(C)c1NC(=O)C1C(c2ccc3c(c2)OCO3)=Nc2ccccc2N1C(=O)c1ccccn1 (centres undefined),12,.,.,.,.,.
CC(C)c1ccccc1NC(=S)NC(C)c1ccccc1 (centres undefined),2,-2,-10,-1,-4,5
C/C(=N/Nc1ccccc1[N+](=O)[O-])c1ccc(C)c([N+](=O)[O-])c1,7,.,-8,.,.,-2
COc1ccc(S(=O)(=O)N2CCOCC2)cc1NC(=O)c1cccc(-n2cccc2)c1,-3,7,18,5,0,2
Cc1ccc(-c2cc(N)n3nc(-c4ccc(C)cc4)cc3n2)cc1,-4,3,12,1,4,6
Cc1ccccc1C(=O)Nc1scc(-c2ccc(Br)cc2)c1C(=O)O,11,-1,86*,-1,-3,3
Cn1c(=O)c(C#N)c(-c2ccc(F)cc2)c2cc(C(=O)c3cc(Cl)cc(Cl)c3O)cnc21,10,13,99*,-6,4,-1
SMILES,Exocytosis inh,PP1 inh,SKKanGAS inh,IDE inh,PP5 primary,IDE cell activ
COc1ccc(/C=N/NC(=S)NCCc2ccccc2)cc1,64*,-1,19,-5,2,1
O=C(Cn1nc2ccccc2n1)N/N=C/c1cc(Cl)cc([N+](=O)[O-])c1O,-1,.,.,.,.,-1
Cc1nn(C)cc1CN1CCCC(C(=O)c2ccc(-c3ccccc3)cc2)C1 (centres undefined),3,-3,-4,3,-1,-4
COC(=O)CSc1nnc(NC(=O)C2CC(=O)N(c3ccc(F)cc3)C2)s1 (centres undefined),-6,-2,50*,1,2,5
O=C1NC(=O)/C(=C\c2ccc(OCc3ccccc3)cc2)S1,-11,10,55*,-2,0,5
CCC1(C)Cc2sc3c(=O)[nH]c(=S)[nH]c3c2CO1 (centres undefined),-5,4,-3,4,2,1
CC(C)C[C@H]1CN=C(Nc2ccccc2)N1CC1CCC(C(C)(C)C)CC1 (some centres undefined),93*,11,.,0,4,8
Cc1nnc(NC(=O)c2ccc(S(=O)(=O)N3CCCCC3C)cc2)o1 (centres undefined),-1,13,12,0,5,8
O=C(CSc1nnc(-c2ccco2)o1)c1ccc[nH]1,-1,2,2,0,0,5
O=C1c2c(O)ccc(O)c2C(=O)c2c(NCCNCCO)ccc(NCCNCCO)c21,-26,21*,.,4,3,-1
C/C=C(/C)C(=O)O[C@@H]1[C@H](OC(C)=O)c2c(ccc3ccc(=O)oc23)OC1(C)C,61*,-2,8,-1,1,3
COCCN(C(=O)COC(=O)c1ccc(C=O)cc1)c1c(N)n(Cc2ccccc2)c(=O)[nH]c1=O,-2,6,15,-1,0,4
CCCCCc1nnc(NC(=O)C2CCCO2)s1 (centres undefined),4,-3,-1,1,0,36*
Oc1nc(Nc2ccccc2)sc1/C=C1\C=Nc2ccccc21,4,2,54*,0,1,-3
O=C(Nc1ccc(NC(=O)c2cc3ccccc3o2)cc1)c1ccc2c(c1)OCCO2,24,-4,6,2,0,-9
Cc1ccccc1C(=O)Nc1ccccc1N1CCN(C(=O)c2ccccc2)CC1,-1,1,55*,-4,2,5
Cc1cc(C(=O)Cn2c(CO)nc3ccccc32)c(C)n1C,-1,-7,-4,7,2,2
CC(Oc1ccc(Cl)cc1Cl)c1ccn[nH]1 (centres undefined),-4,-2,11,-2,0,3
CC(C)(C)[C@H]1CCC(=O)N([C@H](CSc2ccccc2)Cc2ccccc2)CC1,-6,4,63*,4,2,1
